Experimental data: PubChem BioAssay (NCI)
About 83,000 compounds went through this panel and 20% of them were active in at least one assay; those are over-represented in the sample as a whole.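 The endpoint reported here, percent growth, reads 100 for growth as untreated, 0 for no net growth and -100 for all cells dead.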 Unmarked numbers belong to inactive results. Activity calls are given as the source filed them. The calls were made as follows: active = growth percent below 10; inactive = the rest.

Assays:
Assay in all cases: NCI-60 one-dose screen, 48 h (100 = growth as untreated, 0 = no growth, -100 = all killed)
Settings in all cases: 10 µM unless noted
[1] = system: DU-145 prostate
[2] = system: K-562 leukemia
[3] = system: MALME-3M melanoma
[4] = system: MDA-MB-231 breast
[5] = system: RXF 393 renal
[6] = system: SF-268 CNS
[7] = system: SF-295 CNS
[8] = system: SF-539 CNS
[9] = system: UACC-257 melanoma
[10] = system: M14 melanoma
[11] = system: HCT-15 colon
[12] = system: HT29 colon
[13] = system: SNB-75 CNS
[14] = system: SNB-19 CNS
[15] = system: U251 CNS
[16] = system: PC-3 prostate
[17] = system: SK-MEL-5 melanoma
[18] = system: UACC-62 melanoma
[19] = system: LOX IMVI melanoma
[20] = system: SK-MEL-28 melanoma

| Structure (SMILES) | growth [1] [%] | growth [2] | growth [3] | growth [4] [%] | growth [5] [%] | growth [6] [%] | growth [7] [%] | growth [8] [%] | growth [9] | growth [10] | growth [11] [%] | growth [12] [%] | growth [13] [%] | growth [14] [%] | growth [15] [%] | growth [16] [%] | growth [17] | growth [18] | growth [19] [%] | growth [20] [%] |
| --- | --- | --- | --- | --- | --- | --- | --- | --- | --- | --- | --- | --- | --- | --- | --- | --- | --- | --- | --- | --- |
| Nc1nc(N)c2c(n1)NC(c1ccccc1)C1CCc3ccccc3C1=N2 (stereo not given) | 49.1 | 12.1% | 15.3% | 64.6 | 84.7 | 62.7 | 17 | 47.8 | 19.7% | 53.2% | 39 | 27.9 | 54.7 | 67.2 | 37.1 | 40.8 | -23.3% (active) | 49.3% | 44.5 | 76.4 |
| CC(=O)c1ccc(NCC(=O)Nc2ccccn2)cc1 | 107 | 95.6% | 97.6% | 94.1 | 117 | 97.1 | 109 | 106 | 106% | 106% | 109 | 109 | 92.7 | 100 | 102 | 96.4 | 99.9% | 97% | 101 | 115 |
| CCN(CC)CCCNc1ccc(Nc2ccc(OC)cc2)cc1 | 90.7 | 34.1% | 104% | 34.6 | 90.5 | 77.5 | 120 | 98.6 | 87.4% | 94.7% | 105 | 67.5 | 80 | 102 | 79.8 | 55.3 | 91.2% | 95.8% | 86.4 | 101 |
| Cc1cc(C)c(-c2c(C)cc(C)cc2CBr)c(CBr)c1 | 94.9 | 67.7% | 73.5% | 97.9 | 14.8 | 74.2 | 84.7 | 96.4 | 73.9% | 72.5% | 80.6 | 86.3 | 92.3 | 86.2 | 73 | 78.4 | 77.6% | 70.9% | 53 | 86.9 |
| COC(=O)c1c2c(c[n+]([O-])c1C)C(=O)C=CC2=O | 74.1 | 2.05% (active) | -97.1% (active) | 49.9 | 57.3 | 68.7 | 103 | 83.5 | -35.1% (active) | -64.5% (active) | 12.4 | 106 | 125 | 79.8 | 37.7 | 65.8 | 72% | 0.925% (active) | 47.3 | 49 |
| CCOC(=O)c1c(-c2ccc(Cl)cc2)c(C#N)c(=O)n(-c2ccccc2CC)c1N | 93.5 | 77.6% | 100% | 90.8 | 111 | 86.8 | 74.3 | 100 | 113% | 105% | 89.7 | 110 | 89.8 | 120 | 90 | 77.5 | 85.1% | 68.8% | 95 | 99.3 |
| COc1cc2c(cc1-c1c(C)noc1C)ncc1nc(C3CCC(F)(F)CC3)n(C3CCC(OC(F)F)CC3)c12 (stereo not given) | 73.3 | 41.5% | 48.2% | 37.8 | 75.5 | 72.7 | 68.1 | 61.8 | 38.8% | 55.1% | 36.1 | 31.6 | 15.1 | 67.2 | 77.7 | 41.8 | 43.7% | 32% | 35.2 | 66.6 |
| Cc1ccc(N2CCN(C(=S)c3cccs3)CC2)cc1 | 108 | 89.1% | 100% | 97.1 | 111 | 107 | 103 | 101 | 101% | 103% | 96.3 | 90.9 | 94.3 | 100 | 96.3 | 92.9 | 95.2% | 90.1% | 116 | 102 |
| CC(=O)c1nc(Nc2ccc(C)cc2)sc1C | 102 | 97.6% | 113% | 91.3 | 96.2 | 91 | 104 | 101 | 92.1% | 97.1% | 94.1 | 105 | 75 | 93.1 | 95.8 | 93.1 | 98.6% | 98.6% | 100 | 95.2 |
| C[C@H]1[C@H]2[C@H]3CC[C@@H]4[C@@]5(C)C/C(=C/c6ccco6)C(=O)C(C)(C)[C@@H]5CC[C@@]4(C)[C@]3(C)CC[C@]23CO[C@]1(C)[C@@H](C(=O)/C=C\c1ccco1)C3 | 111 | 93.4% | 23.5% | 94.9 | 98.4 | 97.3 | 107 | 93.8 | 31.5% | 60.5% | 112 | 105 | 88.2 | 91.8 | 83.4 | 79.7 | 55.7% | 26% | 93.6 | 43.9 |
| COc1ccc(Nc2nnc(SCc3ccccc3F)s2)cc1 | 111 | 92.4% | 119% | 98.4 | 101 | 103 | 97.7 | 104 | 106% | 108% | 103 | 116 | 102 | 103 | 104 | 85.6 | 104% | 74.8% | 104 | 109 |
| O=C1/C(=C/c2ccccc2)CCc2nc3ccccc3c(/C=C/c3ccc(Cl)cc3)c21 | 98.1 | 82% | 105% | 86.6 | 96.3 | 87.5 | 96.3 | 99.3 | 82.8% | 86.6% | 69.4 | 81.3 | 76.5 | 96.3 | 93.2 | 79.6 | 89.8% | 73% | 84.7 | 91.8 |
| O=C1CCc2c(sc3[nH]c(=S)n(-c4ccc(OC(F)(F)F)cc4)c(=O)c23)C1 | 81.2 | 18% | 68% | 61.4 | 37.3 | 25.6 | 17.2 | 19 | 85.9% | 59.6% | 40.4 | 104 | 27.4 | 17.1 | 21.6 | 16.1 | 22.6% | 10.8% | 20.6 | 43.2 |
| CC(CCc1ccc(Cl)c(Cl)c1)NCc1ccc(C(C)(C)C)cc1 (stereo not given) | 101 | 25.2% | 97.6% | 72.9 | 89.6 | 92.9 | 112 | 96.8 | 64.5% | 86.1% | 77.3 | 39.6 | 70.6 | 92.5 | 70.6 | 77.5 | 92.8% | 89.9% | 79.8 | 91.9 |
